Laboratory results published in PubChem BioAssay (NCATS).
Results filed as inconclusive are left out. Activity calls are given as the source filed them. Unless noted, the call rests on the fitted dose curve; in most records, active means well fitted curve in the direction sought with a large enough effect; inconclusive means small, poorly fitted or top-dose-only effect, or another doubt; inactive means no such curve, though single readings can be large; an effect the other way counts as inactive or inconclusive.

How the values were obtained:
[1] = biological target: Cytochrome P450 1A2 (Homo sapiens) (UniProt P05177); experiment: p450-cyp1a2 (AID 410; calls by dose curve; further: potency means the concentration at half of the fitted maximal effect;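 on activity change, negative = inhibition: -100% = full effect of reference inhibitor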)
Cytochrome P450 1A2 (Homo sapiens), sequence (P05177 whole entry, looked up): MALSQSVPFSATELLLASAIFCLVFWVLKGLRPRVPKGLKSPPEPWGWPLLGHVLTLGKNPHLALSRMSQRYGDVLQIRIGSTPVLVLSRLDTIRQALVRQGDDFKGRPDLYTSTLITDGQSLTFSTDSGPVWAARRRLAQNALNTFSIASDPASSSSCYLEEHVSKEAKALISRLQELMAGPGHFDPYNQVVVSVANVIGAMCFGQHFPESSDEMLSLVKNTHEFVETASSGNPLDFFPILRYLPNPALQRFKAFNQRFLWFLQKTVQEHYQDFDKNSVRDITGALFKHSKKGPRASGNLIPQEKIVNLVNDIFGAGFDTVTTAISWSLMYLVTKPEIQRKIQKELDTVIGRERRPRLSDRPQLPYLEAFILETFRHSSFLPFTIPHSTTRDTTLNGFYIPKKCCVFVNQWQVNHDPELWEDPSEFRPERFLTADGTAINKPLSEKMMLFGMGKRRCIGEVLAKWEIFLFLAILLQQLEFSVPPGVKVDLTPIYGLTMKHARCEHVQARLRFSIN
Summary of the method: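 Read-out is luminescence from luciferin produced by CYP1A2 demethylation of Luciferin-ME (100uM, at Km). Detection reagent stopped the 60 min NADPH-dependent reaction; signals were normalized to 57 uM furafylline.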

[2] = biological target: Glucocorticoid receptor (Homo sapiens) (UniProt P04150); experiment: GR-GFP Redistribution (AID 450;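 active means compounds whose dose series gives a full or clear partial fitted curve of increased nuclear translocation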; further: potency means the concentration at half of the fitted maximal effect); conditions: U2OS GR-GFP nuclear translocation, laser cytometry, 2 h
Glucocorticoid receptor (Homo sapiens), sequence (P04150 whole entry, looked up, the tested form may be a part): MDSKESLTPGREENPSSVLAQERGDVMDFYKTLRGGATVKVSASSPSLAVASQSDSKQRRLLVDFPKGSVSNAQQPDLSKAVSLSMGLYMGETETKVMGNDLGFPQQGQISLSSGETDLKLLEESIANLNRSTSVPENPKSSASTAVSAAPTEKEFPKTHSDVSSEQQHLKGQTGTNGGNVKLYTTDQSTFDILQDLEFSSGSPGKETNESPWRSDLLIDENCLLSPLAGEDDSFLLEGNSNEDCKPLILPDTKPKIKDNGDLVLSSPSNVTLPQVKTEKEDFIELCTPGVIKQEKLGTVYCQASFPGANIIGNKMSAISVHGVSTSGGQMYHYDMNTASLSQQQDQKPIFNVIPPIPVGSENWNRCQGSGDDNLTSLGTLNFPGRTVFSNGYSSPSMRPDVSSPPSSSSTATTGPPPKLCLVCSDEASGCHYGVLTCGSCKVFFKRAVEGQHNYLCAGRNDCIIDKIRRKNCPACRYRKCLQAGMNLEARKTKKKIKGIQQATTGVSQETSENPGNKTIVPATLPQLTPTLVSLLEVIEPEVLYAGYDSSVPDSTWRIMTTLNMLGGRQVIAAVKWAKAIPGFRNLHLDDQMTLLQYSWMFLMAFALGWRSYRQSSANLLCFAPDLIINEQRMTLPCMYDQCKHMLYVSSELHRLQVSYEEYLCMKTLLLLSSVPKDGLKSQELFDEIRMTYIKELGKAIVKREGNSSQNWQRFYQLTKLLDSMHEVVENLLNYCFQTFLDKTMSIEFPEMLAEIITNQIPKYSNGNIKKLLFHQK

[3] = biological target: Glucocorticoid receptor (Homo sapiens) (UniProt P04150); experiment: GR-EFC Redistribution (AID 451; calls by dose curve; further: potency means the concentration at half of the fitted maximal effect); conditions: CHO-K1 GR-EFC translocation, beta-gal luminescence, 2 h
Summary of the method: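 CHO-K1 cells stably expressing nuclear-localized β-gal enzyme acceptor and GR fused C-terminally to the enzyme donor fragment; ligand-driven nuclear translocation restores β-gal by complementation. Compounds titrated up to 46 uM final, 2 h at 37 °C; luminescence read.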

[4] = biological target: Mitogen-activated protein kinase 10 (Mus musculus) (UniProt Q61831); experiment: JNK3 AlphaScreen Assay (AID 530; active means well fitted curve in either direction with a large enough effect, not every such curve was filed as active;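 further: kinase came from lysate of stimulated human HepG2 cells; signal reports phosphorylation of biotinylated GST-cJun 1-79 at Ser73 with 10 µM ATP; on the % scale 0 is the no-effect control and ±100 the full control effect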)
Summary of the method: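 Biotinylated GST-cJun(1-79) served as substrate for JNK3 in HepG2 lysates stimulated with IL-1beta and TNF-alpha. ATP was 10 uM final, pH 7.6. Ser73 phosphorylation was quantified by AlphaScreen (680 nm excitation).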

[5] = biological target: 3',5'-cyclic-AMP phosphodiesterase 4B (Homo sapiens) (UniProt Q07343); experiment: qHTS Assay for Inhibitors of PDE-IV (AID 607; active means well fitted activation curve with a large enough effect in the main read-out, with a control signal flat, not every such curve was filed as active; further: % of control where 0% means no effect)
3',5'-cyclic-AMP phosphodiesterase 4B (Homo sapiens), sequence (Q07343 whole entry, looked up): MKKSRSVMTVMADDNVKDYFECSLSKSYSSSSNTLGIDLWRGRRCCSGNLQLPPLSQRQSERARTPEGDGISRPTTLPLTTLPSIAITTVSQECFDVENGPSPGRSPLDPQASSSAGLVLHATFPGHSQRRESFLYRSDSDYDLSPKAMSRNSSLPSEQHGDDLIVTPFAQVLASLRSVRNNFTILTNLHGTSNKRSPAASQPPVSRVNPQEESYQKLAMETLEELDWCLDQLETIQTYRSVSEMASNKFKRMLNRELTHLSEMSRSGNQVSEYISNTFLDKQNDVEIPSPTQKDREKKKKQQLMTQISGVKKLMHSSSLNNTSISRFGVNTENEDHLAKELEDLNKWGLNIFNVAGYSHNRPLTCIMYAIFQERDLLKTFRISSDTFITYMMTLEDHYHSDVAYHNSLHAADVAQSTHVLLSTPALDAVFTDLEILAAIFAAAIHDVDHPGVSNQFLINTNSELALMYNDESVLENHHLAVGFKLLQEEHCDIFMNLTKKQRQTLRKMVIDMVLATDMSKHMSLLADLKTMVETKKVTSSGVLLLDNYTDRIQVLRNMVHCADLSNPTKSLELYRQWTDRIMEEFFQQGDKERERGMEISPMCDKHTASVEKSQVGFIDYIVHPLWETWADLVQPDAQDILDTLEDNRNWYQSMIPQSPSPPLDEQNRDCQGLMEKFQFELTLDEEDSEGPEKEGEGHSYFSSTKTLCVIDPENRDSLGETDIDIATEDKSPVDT
Summary of the method: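 The readout is membrane depolarisation from a cAMP-sensing CNG channel, detected with a potential dye at ex 535/em 590. Cells were HEK293-derived (endogenous PDE-IV) at 1000 cells/well, titrated up to 22.9 uM final.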

[6] = biological target: Ubiquitin carboxyl-terminal hydrolase 1 (Homo sapiens) (UniProt O94782); experiment: Inhibitors of USP1/UAF1: Pilot qHTS (AID 504865);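 further: rhodamine fluorescence freed from ubiquitin-rhodamine substrate followed over time; top concentration of the series differs between compounds; on the % scale 0 is the no-effect control and ±100 the full control effect; nearly all actives have a fitted effect of over 35% in size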
Ubiquitin carboxyl-terminal hydrolase 1 (Homo sapiens), sequence (O94782 whole entry, looked up): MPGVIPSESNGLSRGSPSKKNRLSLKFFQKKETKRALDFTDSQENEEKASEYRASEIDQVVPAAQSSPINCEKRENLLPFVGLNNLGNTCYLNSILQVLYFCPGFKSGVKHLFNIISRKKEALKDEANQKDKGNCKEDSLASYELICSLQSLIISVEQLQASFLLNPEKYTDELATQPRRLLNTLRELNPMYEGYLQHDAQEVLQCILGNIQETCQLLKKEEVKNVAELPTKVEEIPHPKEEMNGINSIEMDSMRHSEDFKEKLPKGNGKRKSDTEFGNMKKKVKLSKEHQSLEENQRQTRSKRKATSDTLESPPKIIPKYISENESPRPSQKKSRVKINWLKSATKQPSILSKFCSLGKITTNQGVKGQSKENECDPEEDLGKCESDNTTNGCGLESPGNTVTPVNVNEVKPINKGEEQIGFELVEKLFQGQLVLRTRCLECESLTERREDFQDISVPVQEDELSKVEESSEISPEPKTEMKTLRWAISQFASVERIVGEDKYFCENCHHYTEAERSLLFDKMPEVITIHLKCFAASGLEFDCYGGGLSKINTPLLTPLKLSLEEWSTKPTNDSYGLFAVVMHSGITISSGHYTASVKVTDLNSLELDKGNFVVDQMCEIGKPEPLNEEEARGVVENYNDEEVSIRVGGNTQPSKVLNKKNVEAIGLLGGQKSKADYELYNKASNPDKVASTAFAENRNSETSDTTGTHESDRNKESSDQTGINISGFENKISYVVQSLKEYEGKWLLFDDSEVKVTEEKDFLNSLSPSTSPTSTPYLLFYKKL
Summary of the method: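 1nM USP1/UAF1 + cpd, 15 min RT; start w/ Ub-Rho 150nM final; kinetic FL 480/540 nm, 6 reads q60 s. Buffer 50mM HEPES pH 7.8, 0.5mM EDTA, 1mM TCEP, 0.01% Tween-20, 0.1 mg/ml BSA.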

[7] = biological target: DNA dC->dU-editing enzyme APOBEC-3G (Homo sapiens) (UniProt Q9HC16); experiment: qHTS for inhibitors of Vif-A3G interactions: Validation (AID 588379); further: 0% is about no effect
DNA dC->dU-editing enzyme APOBEC-3G (Homo sapiens), sequence (Q9HC16 whole entry, looked up): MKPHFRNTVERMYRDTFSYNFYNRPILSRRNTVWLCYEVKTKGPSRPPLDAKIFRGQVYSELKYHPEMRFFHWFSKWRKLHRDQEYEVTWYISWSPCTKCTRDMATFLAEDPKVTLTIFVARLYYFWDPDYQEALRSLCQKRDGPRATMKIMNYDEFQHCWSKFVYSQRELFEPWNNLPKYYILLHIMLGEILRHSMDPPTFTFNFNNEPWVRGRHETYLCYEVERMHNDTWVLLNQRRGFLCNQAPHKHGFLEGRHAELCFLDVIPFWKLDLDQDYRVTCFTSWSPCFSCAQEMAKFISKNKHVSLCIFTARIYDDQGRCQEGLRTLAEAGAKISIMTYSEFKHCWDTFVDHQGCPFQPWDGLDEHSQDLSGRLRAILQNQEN
Summary of the method: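 Yellow fluorescence (Ex 488, Em 500-530) of Vif-coexpressing HeLa A3G-eYFP cells, scanned by Acumen cytometer, reports blocked A3G degradation. Cells plated at 700/well overnight at 37 deg C before compound addition, then a further overnight compound incubation at 37 deg C.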

[8] = tested on: Zika virus NS2B-NS3 protease; experiment: Primary screen GU AMC qHTS for Zika virus inhibitors (AID 1347154);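 further: 0% = no-inhibitor control and -100% = no-enzyme control; nearly all actives have a fitted effect of over 70% in size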
Summary of the method: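 Unlinked Zika NS2B hydrophilic domain/NS3 protease domain noncovalent complex (25 nM final) in 10 mM Tris-HCl pH 8.0, 0.01% Tween 20, with AMC peptide substrate. Fluorescence (ex 340, em 450 nm) change over 15 min, room temperature; percent inhibition fitted to 4-parameter Hill equation.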

[9] = Primary qHTS for small molecule stabilizers of the endoplasmic reticulum resident proteome: Secreted ER Calcium Modulated Protein (SERCaMP) assay (AID 1508630); further: on the % scale 0 is the no-effect control and ±100 the full control effect
Summary of the method: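 The SH-SY5Y reporter protocol was run at 3 concentrations up to 38.3 uM (primary) or 11 concentrations (follow-up): 16 h compound, 100 nM thapsigargin for 4 h, then extracellular luciferase luminescence.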

[10] = AP1 Signaling Pathway (AID 357; active means well fitted curve in either direction with a large enough effect, not every such curve was filed as active;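 further: ME-180 reporter cells stimulated with EGF at its EC50 level; on the % scale 0 is the no-effect control and ±100 the full control effect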); conditions: ME-180 AP-1-bla reporter, EGF-induced, beta-lactamase ratio, 5 h
Summary of the method: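 Read-out was the 460nm/530nm emission ratio (excitation 405nm) after CCF4 loading for 2.5 hours at room temperature. Cells carried an AP-1-driven beta-lactamase reporter, were stimulated with EC50 EGF plus compound for 5 hours, and AC50 values came from titrations.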

[11] = NFAT Signaling Pathway (AID 444; active means well fitted curve in either direction with a large enough effect, not every such curve was filed as active;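 further: carbachol stimulus at about its EC50 of 1 µM final; on the % scale 0 is the no-effect control and ±100 the full control effect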); conditions: Jurkat NFAT-bla M1, carbachol, beta-lactamase ratio, 5 h
Summary of the method: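 Jurkat cells carrying an NFAT-driven β-lactamase reporter and co-transfected muscarinic M1 receptor were treated with compound plus carbachol (1 uM final, an EC50 level) for 5 h at 37 °C. CCF4 loading followed for 1 h at RT; 460/530 nm ratio gave %activity.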

[12] = Stat Signaling Pathway (AID 446; active means well fitted curve in either direction with a large enough effect, not every such curve was filed as active); conditions: ME-180 (cervical carcinoma) SIE beta-lactamase reporter, IL-6 stimulated, 5 h
Summary of the method: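 Emission at 460 and 530 nm (excitation 405 nm) reports SIE-controlled beta-lactamase in ME-180 cells. Cells received compound with 40 pM IL-6 for 5 hrs at 37 C; data scaled between 300 pM IL-6 and 125 nM JAK-inhibitor controls.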

[13] = biological target: Cytochrome P450 3A4 (Homo sapiens) (UniProt P08684); experiment: qHTS Assay for Activators of Cytochrome P450 3A4 (AID 885); further: nearly all actives have a fitted effect of over 65% in size
Cytochrome P450 3A4 (Homo sapiens), sequence (P08684 whole entry, looked up): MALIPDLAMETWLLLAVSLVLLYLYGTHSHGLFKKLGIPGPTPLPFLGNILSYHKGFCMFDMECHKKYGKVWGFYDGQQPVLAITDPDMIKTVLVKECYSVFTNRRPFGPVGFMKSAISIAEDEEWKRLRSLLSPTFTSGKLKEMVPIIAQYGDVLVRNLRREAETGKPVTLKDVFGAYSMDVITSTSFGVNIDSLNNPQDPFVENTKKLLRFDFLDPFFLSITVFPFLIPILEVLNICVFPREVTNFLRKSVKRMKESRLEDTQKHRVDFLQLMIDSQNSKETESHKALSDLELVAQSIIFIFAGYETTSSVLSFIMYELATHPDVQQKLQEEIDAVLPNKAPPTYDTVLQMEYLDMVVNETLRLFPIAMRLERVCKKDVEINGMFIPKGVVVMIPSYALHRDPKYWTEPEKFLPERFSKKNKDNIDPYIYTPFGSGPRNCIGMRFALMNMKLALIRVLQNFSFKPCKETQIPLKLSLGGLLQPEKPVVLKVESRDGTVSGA
Summary of the method: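 Activators are scored by enhanced luminescence from CYP3A4 conversion of luciferin-PPXE (25uM, equal to KM) to luciferin, after 60 min at RT with an NADPH-regenerating system.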

[14] = biological target: Cytochrome P450 2C9 (Homo sapiens) (UniProt P11712); experiment: qHTS Assay for Inhibitors and Substrates of Cytochrome P450 2C9 (AID 883); further: potency means the concentration at half of the fitted maximal effect; nearly all actives have a fitted effect of over 60% in size
Cytochrome P450 2C9 (Homo sapiens), sequence (P11712 whole entry, looked up): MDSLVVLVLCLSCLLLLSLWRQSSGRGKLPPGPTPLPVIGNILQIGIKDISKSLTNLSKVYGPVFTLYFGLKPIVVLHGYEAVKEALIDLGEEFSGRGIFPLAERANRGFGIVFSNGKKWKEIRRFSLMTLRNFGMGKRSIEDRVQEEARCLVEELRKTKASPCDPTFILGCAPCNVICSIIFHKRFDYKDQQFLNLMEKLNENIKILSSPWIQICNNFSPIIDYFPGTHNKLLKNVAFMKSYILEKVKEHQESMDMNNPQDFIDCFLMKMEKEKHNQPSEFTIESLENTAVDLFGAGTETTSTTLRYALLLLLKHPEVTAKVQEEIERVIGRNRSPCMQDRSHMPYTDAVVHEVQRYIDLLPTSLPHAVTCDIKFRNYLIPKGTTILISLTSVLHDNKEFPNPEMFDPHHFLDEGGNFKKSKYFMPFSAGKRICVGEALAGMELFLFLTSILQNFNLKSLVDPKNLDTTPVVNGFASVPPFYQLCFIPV
Summary of the method: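 A luminogenic readout tracked human CYP2C9 (10nM) converting deoxyluciferin (100uM, at KM) in 25mM KPO4 during 60 min at 37C with regenerated NADPH. Values normalized to 57uM sulphaphenazole as complete inhibition.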

[15] = biological target: Cytochrome P450 3A4 (Homo sapiens) (UniProt P08684); experiment: qHTS Assay for Inhibitors and Substrates of Cytochrome P450 3A4 (AID 884); further: potency means the concentration at half of the fitted maximal effect; nearly all actives have a fitted effect of over 50% in size
Summary of the method: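 Luminescent readout of luciferin produced by CYP3A4 (20 nM) dealkylation of Luciferin-PPXE, 25 uM (its KM). NADPH-driven reaction ran 60 min at RT after 10 min compound preincubation; data scaled to 57 uM ketoconazole as 100% inhibition.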

[16] = biological target: Cytochrome P450 2D6 (Homo sapiens) (UniProt P10635); experiment: qHTS Assay for Inhibitors and Substrates of Cytochrome P450 2D6 (AID 891); further: potency means the concentration at half of the fitted maximal effect; nearly all actives have a fitted effect of over 60% in size
Cytochrome P450 2D6 (Homo sapiens), sequence (P10635 whole entry, looked up): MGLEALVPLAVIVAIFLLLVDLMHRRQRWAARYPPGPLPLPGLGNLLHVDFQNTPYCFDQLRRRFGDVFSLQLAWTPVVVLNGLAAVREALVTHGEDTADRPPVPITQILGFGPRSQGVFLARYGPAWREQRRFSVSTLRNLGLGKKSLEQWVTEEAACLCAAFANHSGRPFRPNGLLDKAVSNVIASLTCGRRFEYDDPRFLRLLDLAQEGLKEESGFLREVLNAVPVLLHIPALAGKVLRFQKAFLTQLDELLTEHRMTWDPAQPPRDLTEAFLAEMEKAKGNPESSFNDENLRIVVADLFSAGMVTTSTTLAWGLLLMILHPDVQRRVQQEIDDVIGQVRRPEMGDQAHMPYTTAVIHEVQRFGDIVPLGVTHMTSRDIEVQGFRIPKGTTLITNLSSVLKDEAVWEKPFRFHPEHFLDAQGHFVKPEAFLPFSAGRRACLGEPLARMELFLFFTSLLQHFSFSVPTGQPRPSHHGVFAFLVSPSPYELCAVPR
Summary of the method: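 Luminescent read-out of luciferin formed by 5 nM human CYP2D6 demethylating 30 uM Luciferin-ME EGE (Km level) over 60 min at room temperature after NADPH regeneration addition. Data normalized to full inhibition by 1.43 uM quinidine.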

O=C(NCCN1CCCCC1)c1ccc(I)cc1
inactive: Potency [2] > 46 µM | Potency [3] > 46 µM | Potency [4] | Potency [5] | Potency [6] | Potency [7] | Potency [8] | Potency [9]
active: Potency [1] 25.1 µM

CC(=O)[C@H]1[C@H](C#N)C[C@H]2[C@@H]3CC=C4C[C@@H](O)CC[C@]4(C)[C@H]3CC[C@@]21C
inactive: activity change, negative = inhibition ([10]; at 17.2 µM (top of the series)) 5.31% | activity change, negative = inhibition ([11]; at 17.2 µM (top of the series)) 9.39% | activity, negative = inhibition ([12]; at 17.2 µM (top of the series)) 2.76% | Potency [2] > 20.6 µM | Potency [8] | Potency [9]

CC(C)(C)Cn1nc(-c2ccc(Cl)cc2)c2c(N)ncnc21
inactive: Potency [2] > 46 µM | Potency [3] > 46 µM | Potency [6] | Potency [8] | Potency [9]
active: Potency [1] 0.158 µM

COc1ccc2[nH]c(I)c(CCNC(C)=O)c2c1
inactive: activity change, negative = inhibition ([10]; at 38 µM (top of the series)) -7.67% | activity change, negative = inhibition ([11]; at 38 µM (top of the series)) -1.64% | activity, negative = inhibition ([12]; at 38 µM (top of the series)) 3.36% | Potency [2] > 46 µM | Potency [3] > 46 µM | Potency [4] | Potency [7] | Potency [8] | Potency [9]

C[C@](O)(C(=O)Nc1ccc(S(=O)(=O)c2ccccc2)cc1)C(F)(F)F
active: Potency [1] 39.8 µM
inactive: Potency [2] > 46 µM | Potency [3] > 46 µM | Potency [4] | Potency [13] | Potency [6] | Potency [8] | Potency [9]

O[C@H](CCCN1CCN(c2ncc(F)cn2)CC1)c1ccc(F)cc1
active: Potency [1] 31.6 µM
inactive: Potency [2] > 46 µM | Potency [3] > 46 µM | Potency [4] | Potency [5] | Potency [6] | Potency [7] | Potency [8] | Potency [9]

C[C@@H](CCCCC(=O)Nc1ccc(C(F)(F)F)cc1)NCCc1cnc[nH]1
inactive: Potency [1] | Potency [2] > 46 µM | Potency [3] > 46 µM | Potency [4] | Potency [5] | Potency [13] | Potency [6] | Potency [8] | Potency [9]
active: Potency [14] 7.94 µM | Potency [15] 5.01 µM | Potency [16] 5.01 µM

N[C@H](Cn1ccc(=O)n(Cc2ccccc2C(=O)O)c1=O)C(=O)O
inactive: Potency [1] | Potency [2] > 46 µM | Potency [3] > 46 µM | Potency [4] | Potency [5] | Potency [6] | Potency [7] | Potency [8] | Potency [9]

CCCCC[C@H](O)/C=C/[C@@H]1[C@@H](CCCCCCC(=O)O)[C@@H](O)C[C@H]1O
inactive: activity change, negative = inhibition ([10]; at 17.2 µM (top of the series)) 8.11% | activity, negative = inhibition ([12]; at 17.2 µM (top of the series)) 2.03% | Potency [2] > 20.6 µM | activity change, negative = inhibition [8] 8.46% [at 6.83 µM] | activity change, negative = inhibition [9] -7.27% [at 3.88 µM]

CCCCCCCC/C=C\CCCCCCCC(N)=O
active: Potency [1] 6.31 µM
inactive: Potency [2] > 46 µM | Potency [3] > 46 µM | Potency [4] | Potency [5] | Potency [7] | Potency [8] | Potency [9]
